Results as given in article PMC4102417.

System: murine 3T3 fibroblasts
Assay: primary screen, percent viability or growth; higher = less effect of the substance
Method: Similarly, for measuring the cytotoxicity concentration (CC50) for 3T3 fibroblast cells, cultures were incubated with drugs for 72 hours and developed using Alamar Blue (Alamar Biosciences Inc, Sacramento, CA) as previously described.

Compound	Mammalian (3T3) cell % growth at 10 uM [%]
C=C(C)[C@@H]1CC[C@]2(CO)CC[C@]3(C)[C@H](CC[C@@H]4[C@@]5(C)CC[C@H](O)C(C)(C)[C@@H]5CC[C@]43C)[C@@H]12	100
COc1cc(OC)c2c(=O)c(O)c(-c3ccc(OC)c(OC)c3)oc2c1	39.6
COc1ccc2cc1Oc1ccc(cc1)C[C@H]1c3cc(c(OC)cc3CCN1C)Oc1c(OC)c(OC)cc3c1[C@H](C2)N(C)CC3	14.6
COc1cc(O)c(C(=O)c2ccccc2)cc1O	47.4
Oc1ccc(O)cc1	93.9
CC(C)=CCc1c2c(c3occ(-c4ccc(O)cc4)c(=O)c3c1O)C=CC(C)(C)O2	30.6
C=CC(C1=CC(=O)C(OC)=CC1=O)c1ccc(OC)cc1 (stereo not shown)	1.2
CN(C)CCCN1c2ccccc2Sc2ccc(Cl)cc21	99.3
CN(C)CCC=C1c2ccccc2CCc2ccccc21	100
CC1OC(OC2C(OC3CCC4(C)C(CCC5(C)C4CC=C4C6CC(C)(C)CCC6(C(=O)O)CCC45C)C3(C)CO)OCC(O)C2O)C(O)C(O)C1O (stereo not shown)	6.8
NCCCCNCCCN	41
COc1c2c(cc3occ(-c4ccc5c(c4)OCO5)c(=O)c13)OC(C)(C)C=C2	68.2
O=C(CCCN1CCC2(CC1)C(=O)NCN2c1ccccc1)c1ccc(F)cc1	94.7
COc1cccc(O)c1O	1.2
CC1(C)C(=O)C=CC2(C)C1=C(O)C(=O)C1(C)C2CCC2(C)C(c3ccoc3)CC3OC321 (stereo not shown)	25.5
Nc1nc(=S)c2[nH]cnc2[nH]1	98.3
CC(=O)N1CCN(c2ccc(OC[C@H]3CO[C@](Cn4ccnc4)(c4ccc(Cl)cc4Cl)O3)cc2)CC1	100

Compound	Mammalian (3T3) cell % growth at 10 uM [%]
CC(=O)OC1CC2C(C)(C)C(=O)CCC2(C)C2CCC3(C)C(c4ccoc4)OC(=O)C4OC43C12C (stereo not shown)	81.4
COC(=O)CC1C(C)(C)C(OC(C)=O)C2C(OC(C)=O)C34OC2(O)C1(C)C3CCC1(C)C4=CC(=O)OC1c1ccoc1 (stereo not shown)	89.7
CN1CCCC1CCOC(C)(c1ccccc1)c1ccc(Cl)cc1 (stereo not shown)	93.2
COc1cc(OC)c2c(=O)c(OC)c(-c3ccc(OC)c(OC)c3)oc2c1	43.3
COC1=CC(=O)C(O)=C/C1=C\C=C\c1ccccc1	0.8
COC(=O)CC[C@@H](C)[C@H]1CC[C@H]2[C@@H]3CC[C@@H]4C[C@H](O)CC[C@]4(C)[C@H]3C[C@H](O)[C@]12C	100
CNc1ccccc1C(=O)N1CCc2c([nH]c3ccccc23)C1=O	75.7
CC(C)C(C)/C=C/C(C)C1CCC2C3=CC=C4CC(O)CCC4(C)C3CCC21C (stereo not shown)	99.6
CC1CCC2(NC1)OC1CC3C4CCC5CC(O)CCC5(C)C4CCC3(C)C1C2C.Cl (stereo not shown)	100
CCCCc1oc2ccccc2c1C(=O)c1cc(I)c(OCCN(CC)CC)c(I)c1.Cl	86.7
Cc1coc2c1C(=O)C(=O)c1c-2ccc2c1CCCC2(C)C	44.3
C[C@@H]1[C@H](O)[C@@H](C)/C=C/C=C/C=C/C=C/C=C/C=C/C=C/[C@H](O[C@@H]2O[C@H](C)[C@@H](O)[C@H](N)[C@@H]2O)C[C@@H]2O[C@](O)(C[C@@H](O)C[C@@H](O)[C@H](O)CC[C@@H](O)C[C@@H](O)CC(=O)O[C@H]1C)C[C@H](O)[C@H]2C(=O)O	89.7
CC(C)CCC[C@@H](C)[C@H]1CC[C@H]2[C@@H]3C(=O)C=C4C[C@@H](O)CC[C@]4(C)[C@H]3CC[C@]12C	68.5
O=c1c(O)c(-c2ccc(O)c(O)c2)oc2c(O[C@@H]3O[C@H](CO)[C@@H](O)[C@H](O)[C@H]3O)c(O)cc(O)c12	100
C=CC(C1=CC(=O)C(OC)=CC1=O)c1ccc(O)cc1 (stereo not shown)	94.8
C=CC(C1=CC(=O)C=CC1=O)c1ccccc1 (stereo not shown)	97.5
c1ccc(-c2ccc(C(c3ccccc3)n3ccnc3)cc2)cc1 (stereo not shown)	93.6
